Laboratory results as given in PubChem BioAssay AID1159580 (chemical genetic matrix, 2015).
Values joined by “and” are separate entries in the source; they are usually repeats but may differ in a detail not shown here. Identical values can stand only once. Hit rate of the full screen: of about 5,500 compounds, about 2,000 (36%) were called active. Another 18% or so got no clear call; they are omitted. Cut-off read from the data, not from the text of the source: active = normalized growth mostly below about 0.91 (no sharp cut-off); inconclusive = no clear call, values can overlap the other calls; inactive = mostly above about 0.92. The list shows a part of the results.

Test: chemical genetic growth profiling, strain panel (AID 1159580);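 note: tested at 20 µM; growth read once vehicle control cultures reached saturation at 30 °C; 1 = growth at the plate median or of vehicle wells; lower values mean less growth of the strain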
Settings: S. cerevisiae deletion strains, growth OD

Measured: normalized growth

CC1CCC(NC(=O)N(CCCl)N=O)CC1 (stereo not drawn)
active: locus YAL021C, strain ccr4, active compounds read low 0.899 | locus YAL026C, strain drs2, active compounds read low 0.24 | locus YAL030W, strain snc1, active compounds read low 0.796 | locus YBR009C, strain hhf1, active compounds read low 0.244 | locus YBR023C, strain chs3, active compounds read low 0.876 | locus YBR171W, strain sec66, active compounds read low 0.68 | locus YBR231C, strain swc5, active compounds read low 0.755 | locus YBR279W, strain paf1, active compounds read low 0.863 | locus YCL011C, strain gbp2, active compounds read low 0.095 | locus YCL016C, strain dcc1, active compounds read low 0.703 | locus YCL061C, strain MRC1, active compounds read low 0.335 | locus YCL069W, strain vba3, active compounds read low 0.834 | locus YCR088W, strain abp1, active compounds read low 0.182 | locus YDR001C, strain nth1, active compounds read low 0.678 | locus YDR137W, strain rgp1, active compounds read low 0.718 | locus YDR159W, strain sac3, active compounds read low 0.852 | locus YDR334W, strain swr1, active compounds read low 0.187 | locus YDR392W, strain spt3, active compounds read low 0.126 | locus YDR502C, strain sam2, active compounds read low 0.859 | locus YEL003W, strain gim4, active compounds read low 0.0715 | locus YEL037C, strain rad23, active compounds read low 0.865 | locus YEL061C, strain CIN8 (second series), active compounds read low 0.339 | locus YER015W, strain faa2, active compounds read low 0.593 | locus YER016W, strain bim1, active compounds read low 0.895 | locus YER155C, strain BEM2 (second series), active compounds read low 0.112 | locus YFR010W, strain ubp6, active compounds read low 0.85 | locus YGL173C, strain kem1, active compounds read low 0.895 | locus YGL227W, strain vid30, active compounds read low 0.07 | locus YGL240W, strain doc1, active compounds read low 0.8 | locus YGL253W, strain hxk2, active compounds read low 0.771 | locus YHR013C, strain ard1, active compounds read low 0.578 | locus YHR027C, strain rpn1, active compounds read low 0.695 | locus YHR142W, strain chs7, active compounds read low 0.476 | locus YIL125W, strain kgd1, active compounds read low 0.929 | locus YJL092W, strain hpr5, active compounds read low 0.644 | locus YJL095W, strain BCK1 (second series), active compounds read low 0.887 | locus YJL115W, strain asf1, active compounds read low 0.622 | locus YJL129C, strain trk1, active compounds read low 0.196 | locus YJL164C, strain tpk1, active compounds read low 0.545 | locus YJL166W, strain qcr8, active compounds read low 0.427 | locus YJR043C, strain POL32, active compounds read low 0.662 | locus YKL085W, strain MDH1 (second series), active compounds read low 0.912 | locus YKL085W, strain MDH1, active compounds read low 0.912 | locus YKR001C, strain vps1, active compounds read low 0.841 | locus YKR026C, strain gcn3, active compounds read low 0.225 | locus YKR091W, strain srl3, active compounds read low 0.81 | locus YLL026W, active compounds read low 0.289 | locus YLL041C, strain sdh2, active compounds read low 0.657 | locus YLR027C, strain aat2, active compounds read low 0.344 | locus YLR221C, strain rsa3, active compounds read low 0.0809 | locus YLR258W, strain gsy2, active compounds read low 0.728 | locus YLR262C, strain YPT6 (second series), active compounds read low 0.635 | locus YLR320W, strain mms22, active compounds read low 0.232 | locus YLR342W, strain FKS1, active compounds read low 0.819 | locus YLR357W, strain rsc2, active compounds read low 0.549 | locus YLR418C, strain cdc73, active compounds read low 0.554 | locus YML120C, strain ndi1, active compounds read low 0.128 | locus YMR058W, strain fet3, active compounds read low 0.216 | locus YMR125W, strain sto1, active compounds read low 0.0911 | locus YMR129W, active compounds read low 0.0909 | locus YMR205C, strain PFK2, active compounds read low 0.728 | locus YNL071W, strain lat1, active compounds read low 0.0878 | locus YNL209W, strain ssb2, active compounds read low 0.798 | locus YNL248C, strain rpa49, active compounds read low 0.0991 | locus YNL307C, strain MCK1, active compounds read low 0.89 | locus YNL322C, strain KRE1 (second series), active compounds read low 0.121 | locus YOR001W, strain rrp6, active compounds read low 0.084 | locus YOR070C, strain gyp1, active compounds read low 0.658 | locus YOR083W, strain WHI5, active compounds read low 0.598 | locus YOR106W, strain vam3, active compounds read low 0.598 | locus YOR184W, strain ser1, active compounds read low 0.161 | locus YOR265W, strain rbl2, active compounds read low 0.894 | locus YOR270C, strain vph1, active compounds read low 0.503 | locus YOR290C, strain snf2, active compounds read low 0.853 | locus YPL051W, strain arl3, active compounds read low 0.816 | locus YPL078C, strain atp4, active compounds read low 0.878 | locus YPL106C, strain sse1, active compounds read low 0.823 | locus YPL240C, strain hsp82, active compounds read low 0.795 | strain wtn01, active compounds read low 0.858
inactive: locus YBL061C, strain skt5, active compounds read low 0.965 | locus YBR021W, strain FUR4, active compounds read low 1.02 | locus YBR229C, strain ROT2, active compounds read low 0.998 | locus YCL029C, strain bik1, active compounds read low 1.01 | locus YDL005C, strain med2, active compounds read low 0.952 | locus YDL035C, strain GPR1, active compounds read low 0.946 | locus YDL040C, strain nat1, active compounds read low 0.983 | locus YDL074C, strain BRE1, active compounds read low 0.874 | locus YDL101C, strain DUN1, active compounds read low 0.995 | locus YDL134C, strain PPH21, active compounds read low 0.995 | locus YDL185W, strain tfp1, active compounds read low 1.01 | locus YDL192W, strain arf1, active compounds read low 1 | locus YDR069C, strain doa4, active compounds read low 0.958 | locus YDR101C, strain arx1, active compounds read low 0.99 | locus YDR150W, strain NUM1, active compounds read low 0.998 | locus YDR162C, strain NBP2, active compounds read low 0.968 | locus YDR195W, strain ref2 0.994 | locus YDR297W, strain sur2, active compounds read low 0.951 | locus YDR318W, strain mcm21, active compounds read low 0.979 | locus YDR335W, strain msn5, active compounds read low 0.933 | locus YDR388W, active compounds read low 1.01 | locus YEL061C, strain CIN8, active compounds read low 0.992 | locus YER110C, active compounds read low 1.01 | locus YER111C, strain swi4, active compounds read low 0.961 | locus YER155C, strain BEM2, active compounds read low 1 | locus YER167W, strain BCK2, active compounds read low 0.938 | locus YGL078C, strain dbp3, active compounds read low 0.957 | locus YGL086W, strain mad1, active compounds read low 0.937 | locus YGL167C, strain pmr1, active compounds read low 0.98 | locus YGL248W, strain PDE1, active compounds read low 1 | locus YGR135W, strain pre9, active compounds read low 0.935 | locus YGR252W, strain gcn5, active compounds read low 0.993 | locus YHR030C, strain SLT2, active compounds read low 0.991 and 0.89 | locus YHR079C, strain IRE1 (second series), active compounds read low 1 | locus YHR079C, strain IRE1, active compounds read low 0.866 | locus YHR094C, strain hxt1, active compounds read low 1.01 | locus YHR129C, strain ARP1, active compounds read low 0.974 | locus YHR200W, strain rpn10, active compounds read low 0.982 | locus YIL066C, strain RNR3, active compounds read low 0.949 | locus YIL073C, strain SPO22, active compounds read low 1.02 | locus YIR030C, strain dcg1, active compounds read low 0.995 | locus YJL095W, strain BCK1, active compounds read low 0.928 and 0.908 | locus YJL134W, strain LCB3, active compounds read low 0.997 | locus YJL154C, strain vps35, active compounds read low 0.975 | locus YJL168C, strain set2, active compounds read low 1.01 | locus YJL187C, strain SWE1 (second series), active compounds read low 1 | locus YJR066W, strain TOR1, active compounds read low 0.894 | locus YKL009W, strain mrt4, active compounds read low 0.921 | locus YKL068W, active compounds read low 0.983 | locus YKL160W, strain elf1, active compounds read low 0.914 | locus YKL190W, strain CNB1, active compounds read low 0.996 | locus YLL001W, strain dnm1, active compounds read low 0.929 | locus YLR039C, strain RIC1, active compounds read low 0.771 | locus YLR058C, strain SHM2, active compounds read low 0.995 | locus YLR102C, strain apc9, active compounds read low 1.01 | locus YLR113W, strain HOG1, active compounds read low 0.902 | locus YLR262C, strain YPT6, active compounds read low 0.656 | locus YLR268W, strain sec22, active compounds read low 0.894 | locus YLR330W, strain CHS5, active compounds read low 0.977 | locus YLR342W, strain FKS1 (second series), active compounds read low 0.991 | locus YLR370C, strain arc18, active compounds read low 0.913 | locus YLR371W, strain rom2, active compounds read low 0.941 | locus YLR384C, strain iki3, active compounds read low 0.956 | locus YML016C, strain PPZ1, active compounds read low 1 | locus YML032C, strain rad52, active compounds read low 1.01 | locus YML124C, strain tub3, active compounds read low 1 | locus YMR078C, strain ctf18, active compounds read low 1 | locus YMR223W, strain ubp8, active compounds read low 0.974 | locus YMR231W, strain pep5, active compounds read low 0.981 | locus YMR307W, strain GAS1, active compounds read low 0.721 | locus YNL067W, strain RPL9B, active compounds read low 0.926 | locus YNL153C, strain GIM3, active compounds read low 0.882 | locus YNL183C, strain NPR1, active compounds read low 0.9 | locus YNL233W, strain BNI4, active compounds read low 0.917 | locus YNL250W, strain rad50, active compounds read low 0.94 | locus YNL271C, strain bni1, active compounds read low 0.93 | locus YNL298W, strain CLA4, active compounds read low 0.957 | locus YNL322C, strain KRE1, active compounds read low 0.985 | locus YNR049C, strain mso1, active compounds read low 0.939 | locus YNR052C, strain pop2, active compounds read low 1.02 | locus YOL012C, strain htz1 0.346 | locus YOL147C, strain pex11, active compounds read low 1 | locus YOR061W, strain CKA2, active compounds read low 1 | locus YOR069W, strain VPS5, active compounds read low 0.998 | locus YOR080W, strain dia2, active compounds read low 0.988 | locus YOR136W, strain idh2, active compounds read low 0.992 | locus YOR144C, strain elg1, active compounds read low 0.998 | locus YOR231W, strain MKK1, active compounds read low 0.89 | locus YOR316C, strain cot1, active compounds read low 1 | locus YPL256C, strain CLN2, active compounds read low 0.855 | locus YPR119W, strain clb2, active compounds read low 1 | locus YPR141C, strain kar3, active compounds read low 0.979 | locus YPR163C, strain tif3, active compounds read low 0.964 | locus YPR167C, strain met16, active compounds read low 0.999
